The text below walks through data of PubChem BioAssay.

A short description of assay [1]: inhibitors of TNFa-induced NFkB p65 translocation, primary screen, imaging, HUVEC, MLSMR starter and 10KST1 sets (AID 438;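 active = inhibition above 20% together with a positive visual image hit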;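 note: compound added about 3h40 before a 20 min TNFalpha stimulation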;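 for inhibition: signal is the nuclear over cytoplasmic p65 intensity ratio per well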). Particulars: HUVEC TNFa-induced p65 nuclear translocation; cell count: measured here: nuclei count (cytotoxicity indicator), at 2.08 µM; inhibition: at 2 µM, stronger effect = higher value, 0% TNFa-plus-vehicle, 100% no-TNFa wells.
Assay [2] is described as follows: reduction of polyQ htt aggregates in cells – imaging, exon1htt(103Q)mCFP cells, high-content imaging, primary screen (AID 483;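 active = visual image review flags a hit and inhibition of aggregation exceeds 20%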;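 note: compound exposure lasted 3 days before fixation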;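 for nuclei count: percent of the per-plate median nuclei count of sample wells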). Particulars: exon1htt(103Q)mCFP cell line, aggregate imaging, at 2 µM; inhibition of aggregation: stronger effect = higher value; nuclei count: measured here: cell count, toxicity.
Assay [3] is described as follows: endothelial E-selectin expression blockers – imaging, HUVEC, immunofluorescence, MLSMR starter and 10KST1 sets, primary screen (AID 487;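 active = visually confirmed hit in the image check and inhibition above 20%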;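 for inhibition: signal is fraction of cell area covered by stained E-selectin grains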;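 for nuclei count: 100% = median nuclei count of all wells on the same plate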). Particulars: HUVEC TNFalpha-induced E-selectin immunofluorescence imaging, at 2 µM; inhibition: stronger effect = higher value; nuclei count: measured here: cell number, toxicity.
Assay [4] addresses Voltage-gated potassium channel subunit beta-2 (Rattus norvegicus) (UniProt P62483). As to the kind of experiment: inhibitors of rat Kvbeta2 reductase activity – biochemical, NADPH fluorescence, primary screen (AID 622;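 active = fluorescence slope higher than the sample average by over 3 SD, cut at about -0.22 in these data, passing the limit was not always enough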;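 note: slope of raw intensity against log time taken from 70 to 1610 s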). Particulars: recombinant KvBeta, 4-cyanobenzaldehyde reduction, at 10 µM, stronger effect = higher value.
Assay [5] has the same target. As to the kind of experiment: enhancers of rat Kvbeta2 NADPH turnover – biochemical, NADPH fluorescence, primary screen (AID 623;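 active = NADPH fluorescence slope more negative than the mean of all samples by about 3 SD, 99.7% confidence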;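 note: fluorescence intensity change per second fitted from 20 to 320 s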). Conditions: Recombinant KvBeta, NADPH fluorescence decrease slope, 10 min; at 10 µM; stronger effect = lower value.
For assay [6], the target named is Alpha-2C adrenergic receptor (Homo sapiens) (UniProt P18825). As to the kind of experiment: compounds altering alpha2C-coupled GIRK flux – cell-based, HEK293 alpha2C/GIRK1/2, thallium flux, primary screen (AID 624;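 active = fluorescence slope after compound addition differing from the mean of all screened samples at 99.7% confidence, in either direction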;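 note: slope of fluorescence ratio to pre-addition baseline per second over 15 to 24 s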). Conditions: thallium flux BTC fluorescence, at 10 µM, actives lie on both sides.
A short description of assay [7]: blockers of RIG-like receptor reporter activation – cell-based, Sendai virus stimulus, luciferase, 10K MLSCN set, TLR/RLR signaling modifier project, primary screen (AID 602276;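 active = inhibition at or above 50% at 10 µM; inactive = inhibition below 50%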;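 note: firefly luciferase from ISG56 promoter only with Renilla not read in this screen; 0% = Sendai virus plus DMSO and 100% = medium plus DMSO without virus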). Particulars: HEK293 RL24 IRF3 luciferase reporter, at 10 µM, stronger effect = higher value. For orientation: A reporter such as luciferase makes a cellular process visible.
Assay [8] in a line: TLR3 IRF3 reporter activation blockers – cell-based, poly I:C stimulus, luciferase, 10K MLSCN set, primary screen (AID 602277). Conditions: HEK293-TLR3 RL24 IRF3 luciferase reporter, at 10 µM, stronger effect = higher value.

The source made the active and inactive calls.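 Rule for the calls, unless noted: active = inhibition of the reporter signal at or above 50%; inactive = inhibition below 50%.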

Sequence of Alpha-2C adrenergic receptor (Homo sapiens) (P18825 whole entry, looked up): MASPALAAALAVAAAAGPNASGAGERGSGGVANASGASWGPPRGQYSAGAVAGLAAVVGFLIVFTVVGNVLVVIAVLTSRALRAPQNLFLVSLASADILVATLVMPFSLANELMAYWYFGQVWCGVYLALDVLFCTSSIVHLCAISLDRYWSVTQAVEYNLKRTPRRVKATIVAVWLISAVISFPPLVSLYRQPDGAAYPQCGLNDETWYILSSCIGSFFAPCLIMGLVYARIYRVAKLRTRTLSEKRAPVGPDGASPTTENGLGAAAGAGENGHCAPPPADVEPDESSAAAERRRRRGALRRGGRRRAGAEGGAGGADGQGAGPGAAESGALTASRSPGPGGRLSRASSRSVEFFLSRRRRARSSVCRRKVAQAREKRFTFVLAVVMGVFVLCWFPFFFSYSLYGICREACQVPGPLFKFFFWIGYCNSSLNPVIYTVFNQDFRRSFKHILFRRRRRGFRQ
Sequence of Voltage-gated potassium channel subunit beta-2 (Rattus norvegicus) (P62483 whole entry, looked up): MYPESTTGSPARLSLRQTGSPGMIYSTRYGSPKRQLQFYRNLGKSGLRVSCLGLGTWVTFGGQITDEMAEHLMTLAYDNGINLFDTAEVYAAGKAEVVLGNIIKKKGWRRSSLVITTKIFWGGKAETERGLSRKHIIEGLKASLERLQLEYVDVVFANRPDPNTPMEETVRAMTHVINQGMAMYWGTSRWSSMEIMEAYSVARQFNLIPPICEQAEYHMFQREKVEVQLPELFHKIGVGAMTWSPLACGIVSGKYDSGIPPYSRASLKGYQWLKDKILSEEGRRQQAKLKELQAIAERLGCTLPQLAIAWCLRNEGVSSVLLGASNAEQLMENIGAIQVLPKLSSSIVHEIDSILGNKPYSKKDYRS

Regarding `CCOC(=O)c1cc2c(=O)n3cccc(C)c3nc2n(CC2CCCO2)c1=NC(C)=O` (stereo not drawn), the cell count in assay [1] is 435. The inhibition in assay [1] was 28.2% (inactive); in assay [3], -17.2% (inactive); in assay [7], 3.59% (inactive); in assay [8], 8.19% (inactive). The inhibition of aggregation in assay [2] was -1.4% (inactive). The nuclei count stood at 117% in assay [2] and 114% in assay [3]. For the same molecule, the fluorescence slope in assay [4] is -0.295 (inactive). For the same molecule, the NADPH fluorescence slope in assay [5] is -2.5e-05 (inactive). Besides, the slope in assay [6] is 0.00401 (inactive).

Consider `CCCOc1cccc(C(=O)Nc2cc(NC(=O)c3ccco3)ccc2OC)c1`, for which the cell count in assay [1] amounted to 436. Also, the inhibition in assay [1] is 3.8% (inactive); in assay [3], 8.3% (inactive); in assay [7], 2.93% (inactive); in assay [8], -15% (inactive). In assay [2], the inhibition of aggregation was 2.3% (inactive). Further, the values for the nuclei count in assay [2] and in assay [3] were 101% and 105%, respectively. Also, the fluorescence slope in assay [4] was -0.278 (inactive). Also, the NADPH fluorescence slope in assay [5] is -2.4e-05 (inactive). For the same molecule, the slope in assay [6] is 0.00685 (inactive).

`Cc1csc(NC(=O)CCn2c(=O)oc3ccccc32)n1`: the cell count in assay [1] is 502. The inhibition in assay [1] was -20.3% (inactive); in assay [3] it was -6.4% (inactive); in assay [7], 4.3% (inactive); in assay [8], -1.46% (inactive). For the same molecule, the inhibition of aggregation in assay [2] is -30.3% (inactive). For the same molecule, the nuclei count in assay [2] came out at 79.1%; in assay [3], 90.9%. The fluorescence slope in assay [4] was -0.323 (inactive). Moreover, the NADPH fluorescence slope in assay [5] was -4.9e-05 (inactive). Also, the slope in assay [6] is 0.00431 (inactive).

In the case of `CCOC(=O)c1[nH]c(C)c(C(=O)NCc2ccccn2)c1C`, the cell count in assay [1] stood at 664. In addition, the inhibition in assay [1] is -2.8% (inactive); in assay [3] it was -173% (inactive); in assay [7], 17.5% (inactive); in assay [8] it was 14.1% (inactive). Also, the inhibition of aggregation in assay [2] is -6.6% (inactive). The nuclei count turned out to be 87.7% in assay [2] and 114% in assay [3]. Moreover, the fluorescence slope in assay [4] was -0.51 (inactive). Also, the NADPH fluorescence slope in assay [5] was -0.000223 (inactive). In addition, in assay [6], the slope is 0.00562 (inactive).

`Cc1cc(C(=O)NCc2cccnc2)n(-c2ccccc2)n1`: in assay [1], the cell count was 613. Further, the inhibition in assay [1] is -0.9% (inactive); in assay [3], -82.8% (inactive); in assay [7], -0.216% (inactive); in assay [8] it was 8.35% (inactive). In addition, the inhibition of aggregation in assay [2] was -20.8% (inactive). Further, the nuclei count is 103% in assay [2] and 127% in assay [3]. Moreover, in assay [4], the fluorescence slope is -0.546 (inactive). The NADPH fluorescence slope in assay [5] is -1.4e-05 (inactive). The slope in assay [6] was 0.00657 (inactive).

As for `Cc1ccc(NC(=O)CN(C)S(=O)(=O)c2cccc3nsnc23)cc1Cl`, the cell count in assay [1] came to 711. Also, the inhibition was -16.4% (inactive) in assay [1], -20.4% (inactive) in assay [3], -17.3% (inactive) in assay [7] and 100% (active) in assay [8]. In addition, the inhibition of aggregation in assay [2] was 7.2% (inactive). In addition, the nuclei count in assay [2] came to 105%; in assay [3], 115%. In assay [4], the fluorescence slope was -0.333 (inactive). In assay [5], the NADPH fluorescence slope is -4.1e-05 (inactive). The slope in assay [6] is 0.00467 (inactive).

Take `CCOC(=O)C1=C(C)NC(=O)NC1c1ccc(OCCO)c(OC)c1` (stereo not drawn): the cell count in assay [1] was 634. Also, the inhibition in assay [1] is -12.8% (inactive); in assay [3] it was 30.3% (inactive); in assay [7], -1.76% (inactive); in assay [8], 25.5% (inactive). Besides, the inhibition of aggregation in assay [2] is -2.9% (inactive). In addition, the values for the nuclei count in assay [2] and in assay [3] were 102% and 89.2%, respectively. For the same molecule, the fluorescence slope in assay [4] was -0.468 (inactive). For the same molecule, the NADPH fluorescence slope in assay [5] was -4.3e-05 (inactive). Further, the slope in assay [6] is 0.00652 (inactive).

On to `c1ccc(-n2ncc3c(NC4CCCCCC4)ncnc32)cc1`, for which the cell count in assay [1] is 691. For the same molecule, the inhibition in assay [1] was -0.3% (inactive); in assay [3], -56.3% (inactive); in assay [7], -49.7% (inactive); in assay [8] it was -136% (inactive). The inhibition of aggregation in assay [2] was 3.1% (inactive). Moreover, the nuclei count in assay [2] is 115%; in assay [3] it was 122%. The fluorescence slope in assay [4] was -0.547 (inactive). Moreover, the NADPH fluorescence slope in assay [5] is -1.1e-06 (inactive). Moreover, the slope in assay [6] is 0.007 (inactive).

One may read the inhibition as the relative decrease from the control value, in per cent.
